Screening results as filed in PubChem BioAssay.
mTORC1 inh – mTORC1 pathway inhibition measured by phospho-rpS6 | Tsc2-/- p53-/- MEF, phospho-rpS6 immunofluorescence/PI, 24 h | Potency, µM (series often up to 38.3 µM), actives largely listed as inhibitors | 44,000 tested, 0.78% active | AID 493208; also: nearly all actives have a fitted effect of over 50% in size
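Tsc2-/-, p53-/- MEFs (empty-vector stable line) in DMEM + 10% FBS were treated with compounds 24 h at 37 degree Celsius, fixed, and immunostained for phospho-rpS6 (Alexa-488) with propidium iodide counterstain. Laser-scanning cytometry gave % positive cells, normalized against 7.5 nM rapamycin and DMSO.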
OvCa metastasis – blocks SKOV3ip1 adhesion and invasion in omental model; AID 1963576; SKOV3ip1-GFP adhesion/invasion on 3D omental model, fluorescence; 46,000 tested, 0.1% active; Potency, µM (highest dose often 45.8 µM), hits mostly inhibitors; also: nearly all actives have a fitted effect of over 65% in size
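Primary human omental fibroblast/mesothelial 3D culture pre-formed 48 h. SKOV3ip1-GFP cells added with compounds (0.36-46 umol/L), incubated 2 h RT/16 h 37 C, fixed; GFP cells quantified at 488/509 nm.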
S16 F2sN tox – S16 Schwann cell cytotoxicity; AID 1508642; S16 Pmp22-F2sN Schwann cells viability, CellTiter-Glo, 24 h; 43,000 tested, 0.48% active; Potency, µM (highest dose often 57.5 µM), actives largely listed as cytotoxic; also: nearly all actives have a fitted effect of over 65% in size
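CellTiter-Glo counter-screen, qHTS, 1536-well. Cells: S16(c9) Pmp22-F2sN, 500-1,000/well in DMEM + 10% FBS. Cpd 23 nL pin transfer, 24 h, 37C/5% CO2. Read: luminescence, CCD imager.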
PMP22 txn – PMP22 gene transcription modulation; S16 Pmp22-F2sN Schwann cells (luciferase reporters placed in the Pmp22 gene), FLuc/NLuc coincidence luminescence, 24 h; Potency, µM (series often up to 57.5 µM), actives largely listed as inhibitors; 43,000 tested, 2% active; active = clear falling dose curves in both reporters; inconclusive = both reporters move, but less clearly or upward; inactive = either reporter flat; the % is the NLuc reporter signal
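Schwann cells carrying the coincidence reporter were exposed to library compounds for 24 h at 37C, then lysed and read for FLuc and, after quenching, NLuc luminescence on a CCD imager.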
GALC G270D act – galactocerebrosidase G270D activity enhancement, cell-based; P54803; 145M-Twi-hGALC-G270D cells, HMU-beta-Gal fluorescence, 48 h; Potency, µM (titrated, usually from 57.5 µM), hits mostly activators; 45,000 tested, 0.1% active; AID 1159614; also: nearly all actives have a fitted effect of over 65% in size
Target sequence (P54803 whole entry G286D): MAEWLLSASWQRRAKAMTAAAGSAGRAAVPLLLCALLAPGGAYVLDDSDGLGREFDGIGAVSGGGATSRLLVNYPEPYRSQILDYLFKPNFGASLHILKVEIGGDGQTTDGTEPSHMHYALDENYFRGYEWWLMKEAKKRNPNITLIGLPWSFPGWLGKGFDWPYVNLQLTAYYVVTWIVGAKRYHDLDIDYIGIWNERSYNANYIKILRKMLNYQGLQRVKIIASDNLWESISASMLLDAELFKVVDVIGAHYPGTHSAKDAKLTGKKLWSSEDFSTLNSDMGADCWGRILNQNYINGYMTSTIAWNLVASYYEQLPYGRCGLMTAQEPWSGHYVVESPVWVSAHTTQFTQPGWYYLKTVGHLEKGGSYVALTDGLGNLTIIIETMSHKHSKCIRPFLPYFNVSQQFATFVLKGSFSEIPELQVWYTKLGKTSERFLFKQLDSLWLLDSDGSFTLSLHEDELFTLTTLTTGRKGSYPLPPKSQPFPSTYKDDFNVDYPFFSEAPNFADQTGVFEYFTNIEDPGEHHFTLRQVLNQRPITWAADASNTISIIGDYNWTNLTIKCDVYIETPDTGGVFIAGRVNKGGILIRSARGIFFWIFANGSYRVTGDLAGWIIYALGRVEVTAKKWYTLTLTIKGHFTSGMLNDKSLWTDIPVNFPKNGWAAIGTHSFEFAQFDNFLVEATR
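qHTS, 1536-well; 145M-Twi-hGALC-G270D cells (WT line also made) in DMEM/F12 + 10% FBS; compound incubation on live cells; HMU-β-gal 0.1 mM final, pH 5.2, NaTC; carbonate stop; fluorescence increase = enhanced residual activity.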
A number is an active result; - = inactive; ? = inconclusive; . = no result given. A selection: hits, their analogues and other compounds. The true share with any hit is near 2.6%. Unless noted, calls follow the shape of the dose curve; as a rule, active = well fitted curve in the direction sought with a large enough effect; inconclusive = small, poorly fitted or top-dose-only effect, or another doubt; inactive = no such curve, though single readings can be large; an effect the other way counts as inactive or inconclusive.

SMILES | mTORC1 inh | OvCa metastasis | S16 F2sN tox | PMP22 txn | GALC G270D act
COc1ccc(Nc2nc3c(S(=O)(=O)c4ccccc4)nnn3c3ccsc23)cc1OC | - | - | - | - | -
COc1ccc(Cn2c(=O)[nH]c3cc(C(=O)N4CCN(c5cccc(OC)c5)CC4)ccc3c2=O)cc1 | - | - | - | ? | -
Cc1ccc(N(C)S(=O)(=O)c2ccc(-c3cnc(C4CC4)o3)cc2)cc1 | - | - | ? | 14µM | -
Cc1ccc(S(=O)(=O)c2nc(-c3cccs3)oc2SC(C)C)cc1 | - | - | - | - | -
CC(C)NC(=O)C1CCN(C(=O)c2cc3sccc3n2Cc2ccc(Cl)cc2)CC1 | - | - | ? | 9.5µM | -
O=S(=O)(NCC(c1ccco1)S(=O)(=O)c1cccs1)c1ccccc1 (centres undefined) | - | - | 32µM | ? | -
CC(=O)C1=C(c2ccc(Cl)c(Cl)c2)N(C(C)=O)n2cnnc2S1 | 15µM | ? | ? | ? | -
O=C(NCc1ccccc1)c1cc2sccc2n1Cc1ccc(Cl)cc1 | - | - | - | - | -
Cc1ccccc1CNC(=O)C1CCN(c2nnc(C)c3c(C)n(-c4ccccc4)nc23)CC1 | - | - | - | ? | -
Cc1ccc2occ(CC(=O)Nc3ccc(S(N)(=O)=O)cc3)c2c1 | - | - | - | - | -
CCCCNC(=O)c1ccc2c(c1)N=C(CC)c1ccccc1S2 | ? | - | ? | 12µM | -
CC(C)(C)c1ccc(S(=O)(=O)N2CCC(c3ccncc3)CC2)cc1 | 18µM | - | ? | ? | -
COC(=O)c1ccc(NC(=O)CC2Nc3cc(C)c(C)cc3NC2=O)cc1 (centres undefined) | - | 4.5µM | - | - | -
COc1ccccc1CNC(=O)CCCn1c(=O)c2cccn2c2ccccc21 | 18µM | - | - | ? | -
Nc1nc(=O)n([C@H]2C[C@H](O)[C@@H](CO)O2)cc1F | . | - | . | . | .
CC1=Nc2cc(C(=O)NCCc3ccc(Cl)cc3)ccc2Sc2ccc(C)cc21 | - | - | ? | 9.5µM | -
Cc1ccc(C(=O)CSc2nc3cc(C(=O)NC4CCCC4)ccc3c(=O)n2CC2CCCO2)cc1 (centres undefined) | - | - | ? | - | -
CCS(=O)(=O)c1oc(-c2ccc(F)cc2)nc1S(=O)(=O)c1ccc(Br)cc1 | 2.6µM | ? | 2.8µM | 3µM | -
Fc1cc(-c2cccc3ncc(-c4cnn(C5CCNCC5)c4)nc23)cc(F)c1CN1CCOCC1 | . | - | . | . | .
CCC(=O)C1=C(c2ccc(F)cc2)N(C(=O)CC)n2cnnc2S1 | 12µM | - | ? | ? | -
Cc1ccc(S(=O)(=O)Cc2ccc(C(=O)N3CCN(c4cccc(Cl)c4)CC3)o2)cc1 | ? | - | - | 15µM | -
COc1ccc(NC(=O)Cn2c(=O)c3cccn3c3ccccc32)cc1 | - | - | - | - | -
COc1ccc(-c2[nH]nc3nc(-c4cc(OC)c(OC)c(OC)c4)cc(C(=O)O)c23)cc1 | 16µM | - | - | - | -
CCN1CCN(c2cc(C)c3cc(NC(=O)/C=C/c4cccc(OC)c4OC)ccc3n2)CC1 | ? | ? | ? | - | -
CCS(=O)(=O)c1ncc(Cl)c(C(=O)N(Cc2ccccc2)Cc2ccco2)n1 | 3.3µM | - | 3.5µM | 3.2µM | -
Cc1cccc(NS(=O)(=O)c2ccc3[nH]c4c(c3c2)CCCCCC4)c1 | 13µM | - | ? | ? | -
COc1cc(F)c(C(C)C)cc1-c1ccc(C(F)(F)F)cc1CN1C(=O)O[C@H](c2cc(C(F)(F)F)cc(C(F)(F)F)c2)[C@@H]1C | . | - | . | . | .
CC[C@H](C=C[C@@H](C)[C@H]1CC[C@H]2[C@@H]3CC=C4C[C@@H](O)CC[C@]4(C)[C@@H]3CC[C@]12C)C(C)C | . | - | . | . | .
COc1ccc(NC(=O)CSc2nc(-c3ccco3)cc(C(F)(F)F)n2)cc1Cl | ? | - | - | ? | -
Cc1cc(Nc2nc(N[C@@H](C)c3ccc(F)cc3)c(C#N)cc2F)n[nH]1 | . | - | . | . | .
